Wnt bcat act: activators of Wnt/beta-catenin signaling; Wnt/beta-catenin reporter cell assay, activator, plate reader; activation, % at 9.35 µM; 1.2% of 300,000 active; in the data active = activation above about 30%, passing the limit was not always enough; inconclusive = no clear call, values can overlap the other calls;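 note: 0% = neutral control wells and 100% = positive control wells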
DAX1 StAR inh: DAX1 (NR0B1) inhibition, primary screen | HEK293T StAR-luciferase reporter, SF-1/DAX-1 repression relief | inhibition, % at 6.8 µM | 1.1% of 370,000 active | AID 652010;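 active = inhibition above the mean over all tested compounds plus 3 SD, cut at about 3.6% in these data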;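 note: 0% = DAX-1 cells with DMSO and 100% = cells lacking DAX-1 with DMSO; higher inhibition means more luminescence from relief of DAX-1 repression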
hgDAF-12 ag: activates the H. glycines DAF-12 receptor ligand-binding domain; activation, % at 6.8 µM; 1.8% of 370,000 active; AID 687014; HEK293 GAL4-hgDAF12 UAS-luciferase reporter, agonist luminescence; normalized to butyrate control;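 active = activation above a cutoff set at the mean of all screened compounds plus 3 SD, cut at about 10% in these data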;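 note: 0% = DMSO wells and 100% = sodium butyrate wells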
esBAF inh: blocks esBAF chromatin remodeling in mouse ES cells | Bmi1-luciferase knock-in reporter, 24 h; 100% = twice the neutral-well signal | reporter increase, % at 12.5 µM | 2% of 350,000 active | AID 602393; in the data active = activation above about 40%; inconclusive = no clear call, values can overlap the other calls;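 note: 0% = median of the plate's neutral control wells and 100% = double that signal; a rise in the Bmi1 reporter signal indicates esBAF inhibition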
hcDAF-12 act: H. contortus DAF-12 activation, primary screen. HEK293 hcDAF-12 lit1-tk-luc reporter, luminescence; 0% DMSO, 100% Δ7-dafachronic acid. activation, % at 6.8 µM. 1.4% of 370,000 active. AID 652067;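 active = activation above the mean of all tested compounds plus 3 SD, cut at about 5.5% in these data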;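 note: 100% = response to 3 µM Δ7-dafachronic acid high control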
ssDAF-12 act: activates DAF-12 receptor from parasite S. stercoralis. HEK293 ssDAF-12/GRIP1 lit1-tk-luc reporter, luminescence; % of 3 µM dafachronic acid response. activation, % at 6.8 µM. 1% of 370,000 active. AID 652126;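 active = activation above the mean over all tested compounds plus 3 SD, cut at about 0.9% in these data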;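 note: 0% = DMSO-only wells and 100% = 3 µM delta7-dafachronic acid wells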
* marks the source's active call; other numbers are inactive results; ? = inconclusive; . = not tested or not shown. The list is not random: actives were taken first. Their share in the collection is about 4.2%.

SMILES | Wnt bcat act | DAX1 StAR inh | hgDAF-12 ag | esBAF inh | hcDAF-12 act | ssDAF-12 act
CCOC(=O)C(C(=O)OCC)C(Nc1cccc(Br)c1)c1ccccc1 (stereo not given) | 1.0 | -0.5 | -1.5 | 15.4 | -0.7 | -2.1
Cc1ccc(N(Cc2ccccc2)C(=O)c2cccc(S(=O)(=O)N3CC(C)OC(C)C3)c2)cc1 (stereo not given) | -0.9 | -4.4 | -2.7 | 63.8* | -3.6 | -1.5
CC(C)(C)C(=O)NCCN1C(=O)S/C(=C\c2ccc([N+](=O)[O-])cc2)C1=O | -1.6 | -0.7 | 12.1* | 4.6 | -2.0 | -1.1
CCn1nc(C(=O)N2CCc3ccccc3C2)c2ccccc2c1=O | 2.5 | -0.1 | -0.9 | 0.1 | 0.2 | -1.1
Oc1ccc(Br)cc1-c1cc(-c2ccccc2F)[nH]n1 | 14.7 | 0.5 | 4.9 | 22.8 | 5.8* | 0.4
COc1cc(-c2ccccc2)nc(N)n1 | 13.5 | . | . | . | . | .
CCOC(=O)C(Nc1ccc2ccccc2c1)C(=O)OCC | 5.7 | 0.3 | 5.5 | . | 5.7* | 0.3
O=C1CCC(=O)N1c1ccc(CSc2nc3ccccc3[nH]2)cc1 | . | 0.3 | 5.9 | 41.8* | 0.7 | -1.2
CCCCOc1ccc(Cc2c(Cl)nc(SC)nc2N2CCOCC2)cc1 | . | 0.2 | 0.1 | 4.2 | -0.8 | -1.7
O=C(C[C@H]1CC[C@@H](NC(=O)Nc2ccc(C(F)(F)F)cc2)[C@@H](CO)O1)NCc1ccccn1 | . | . | . | 0.9 | . | .
COc1cccc(C(=O)NCCS(=O)(=O)NCCc2ccccc2)c1 | 0.4 | 4.0* | 7.5 | 39.7 | 3.0 | -0.4
Oc1oc(-c2ccccc2)nc1/C=N/c1nccs1 | -6.4 | 0.4 | 7.0 | . | 0.5 | -0.1
Cc1cccn2c(=O)c3cc(C(=O)N4CC(C)CC(C)C4)sc3nc12 (stereo not given) | 1.2 | 0.5 | 1.9 | 10.4 | 4.2 | 0.0
OCc1c(OCc2cccc(F)c2)ccc2ccccc12 | 7.3 | 0.5 | 6.3 | 62.7* | 4.3 | 0.3
COc1ccc(NC(=O)Nc2ccc3c(c2)CC(=O)N([C@H](C)CO)C[C@@H](C)[C@H](CN(C)S(=O)(=O)c2cccs2)O3)cc1 | . | . | . | 2.6 | . | .
Cn1c(/N=C/c2ccc3c(c2)OCO3)nc2ccccc21 | -1.3 | -0.3 | 1.0 | 0.4 | 5.9* | -0.6
Cc1cc(C(=O)Nc2sc3c(c2C#N)CCC3)no1 | 7.2 | 1.5 | 7.9 | 39.8 | 1.1 | -0.1
Cc1ccc(S(=O)(=O)N2C[C@@H](O)COC[C@H]3O[C@@H](CC(=O)N[C@H]4CCN(Cc5ccccc5)C4)CC[C@@H]32)cc1 | . | . | . | -4.7 | . | .
COc1ccc(C(=O)C(OC(=O)c2ccccc2Cl)c2ccccc2)cc1 (stereo not given) | . | 1.6 | 10.1 | . | 0.8 | -1.4
C(=N\NC(=Nc1ccccc1)c1ccccn1)/c1ccccn1 | 15.8 | 0.5 | 2.9 | . | 1.4 | -0.5
Clc1ccc(/C=N/NC(=Nc2ccccc2)c2ccccn2)c(Cl)c1 | . | 3.2 | 12.1* | -13.2 | 5.6 | -0.1
O=C(N=C1SCC(=O)N1c1ccccc1)c1ccco1 | . | 1.5 | 6.8 | 46.4* | 0.9 | -0.9
O=C(O)c1ccc(-c2noc(-c3ccc(F)cc3)n2)cc1 | 4.2 | 2.3 | 12.8* | 10.6 | 5.7* | 0.5
CC(C)NC(=O)Nc1ccc2c(c1)C(=O)N([C@H](C)CO)C[C@@H](C)[C@H](CN(C)Cc1ccc3c(c1)OCO3)OCCCC[C@@H](C)O2 | . | . | . | -6.6 | . | .
NC(=O)C1CCN(C2CC(=O)N(Cc3cccs3)C2=O)CC1 (stereo not given) | -2.1 | -0.1 | -1.0 | -4.0 | 0.0 | 1.2*
SMILES | Wnt bcat act | DAX1 StAR inh | hgDAF-12 ag | esBAF inh | hcDAF-12 act | ssDAF-12 act
COc1ccc(C(=O)NCCn2cc(SCC(=O)NCc3ccco3)c3ccccc32)cc1 | . | -1.9 | -6.3 | 51.7* | -2.6 | -1.7
C[C@@H](NC(=O)C[C@H]1CC[C@@H](NC(=O)C2CCOCC2)[C@H](CO)O1)c1ccccc1 | . | . | . | -1.6 | . | .
CCCNC(=O)C[C@@H]1CC[C@H]2[C@@H](COc3ccc(NS(=O)(=O)c4ccccc4C)cc3C(=O)N2C)O1 | . | . | . | -4.1 | . | .
O=C(N/N=C/c1c[nH]c2ccc(Br)cc12)c1ccccn1 | -1.1 | 1.8 | 16.4* | . | 3.0 | -0.3
Cc1cc(C)cc(NC(=O)CCc2c(C)nn(-c3ccc(N4CCCCC4)nn3)c2C)c1 | 16.0 | 4.1* | 8.2 | 67.6* | 0.1 | -0.3
CC(=O)c1ccc(NC(=O)Nc2ccccc2)cc1 | . | 3.6* | 13.0* | 48.1* | 4.3 | 0.2
CC(C)(C)C1CCC(C(=O)Nc2nccs2)CC1 (stereo not given) | -0.4 | 0.2 | 1.7 | 52.8* | 0.4 | -0.6
O=C(Cc1ccc(Cl)cc1)Nc1ccc(SC(F)F)cc1 | . | 1.4 | 10.9* | . | 0.7 | -0.4
Cn1c(SCC(=O)NCc2ccccc2)ncc(C(=O)Nc2ccccc2)c1=O | -1.3 | 1.7 | 0.4 | 7.9 | 3.5 | 1.0*
COc1ccc(NC(=O)N(C)C[C@H]2Oc3ccc(NC(=O)NC4CCCCC4)cc3CC(=O)N([C@H](C)CO)C[C@@H]2C)cc1 | . | . | . | -1.6 | . | .
Cc1ccccc1C(=O)N/N=C/c1ccccn1 | 12.5 | 2.0 | 12.9* | . | 3.6 | -0.7
O=C(OCC(=O)N1CCc2ccccc2C1)c1ccc(F)cc1Cl | 0.7 | 0.6 | 10.9* | 17.7 | -0.2 | -1.0
Cc1ccc(Nc2nc(N)nc(CC#N)n2)cc1 | . | 1.2 | 4.2 | 69.5* | 2.6 | -1.4
O=C(NCC1CC1)Nc1ccc(Cl)cc1 | 12.2 | 0.5 | 5.3 | 67.9* | 3.2 | -0.3
CNc1ncc(C(=O)c2ccc(Cl)cc2)s1 | . | 1.5 | 8.0 | 36.3 | 2.9 | -0.5
CCCN(C)C[C@H]1OCCCC[C@H](C)Oc2ccc(NC(=O)CCC(F)(F)F)cc2C(=O)N([C@H](C)CO)C[C@H]1C | . | . | . | -5.8 | . | .
COc1cccc(C=O)c1OCCCOc1cccc2cccnc12 | 4.8 | 1.0 | 6.0 | ? | 2.6 | -0.2
O=C(NCCOC(=O)Nc1cccc2ccccc12)OCc1ccccc1 | -0.7 | -1.7 | -0.5 | -0.4 | -0.6 | 0.3
CC(C)C1=NN(C(=O)c2ccccc2)C(O)(C(C)(C)C)C1 (stereo not given) | -0.7 | 0.8 | 11.6* | . | 0.1 | 0.0
Cc1ccc(-c2cnn(-c3ccccc3)c2N)cc1 | 43.2* | 3.4 | 16.3* | 0.3 | 5.3 | 0.3
CC(=O)c1c(C)[nH]c(C(=O)OCC(=O)Nc2ccc(C)cc2[N+](=O)[O-])c1C | -6.0 | -1.5 | -6.4 | . | -4.3 | -2.3
Cc1ccc(F)cc1NC(=O)CCc1c(C)nn(-c2ccc(N3CCCCC3)nn2)c1C | 8.3 | 0.7 | 1.1 | 65.0* | 3.8 | -0.5

Screening data as filed in PubChem.
